Laboratory results: PubChem BioAssay (NCATS)
Inconclusive results are not listed. Where a call stands in place of a potency, no number is given. Activity calls are given as the source filed them. Calls follow the shape of the dose curve; as a rule, active = well fitted curve in the direction sought with a large enough effect; inconclusive = small, poorly fitted or top-dose-only effect, or another doubt; inactive = no such curve, though single readings can be large; an effect the other way counts as inactive or inconclusive.

How the values were obtained:
[1] = qHTS to identify inhibitors of the type 1 interferon - major histocompatibility complex class I in skeletal muscle: primary screen against the NCATS Pharmaceutical Collection (AID 1347407);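 also: luminescence of HiBiT knocked into endogenous HLA-B as interferon-induced MHC class I level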
Outline: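 Luminescence from HiBiT-tagged endogenous HLA-B*08:01 served as the read-out of IFN-beta-induced MHC class I in CRISPR-engineered C25cl48 myoblasts. Cells received 4 ng/ml IFN-beta plus compound (high final 46 uM, […]) for 24 h.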

[2] = qHTS to identify inhibitors of the type 1 interferon - major histocompatibility complex class I in skeletal muscle: primary screen against the NCATS Mechanism Interrogation Plate v5.0 (MIPE) Libary (AID 1347411); also: nearly all actives have a fitted effect of over 65% in size; also: potency is read from the fitted curve at half-maximal effect
Outline: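 Immortalized human C25cl48 myoblasts with HiBit knocked into endogenous HLA-B*08:01 were stimulated with 4.0 ng/ml IFN-beta and exposed to compounds (11-point 1:3 titration, top 46 uM final) for 24 hrs at 37 C; HiBiT lytic luminescence measured.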

[3] = molecular target: Protein phosphatase 1D (Homo sapiens) (UniProt O15297); test: RapidFire Mass Spectrometry qHTS Assay for Modulators of WT P53-Induced Phosphatase 1 (WIP1) (AID 1347424);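 also: amount of dephosphorylated VEPPL-S-QETFS peptide product formed by WIP1; series mostly up to about 63 µM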
Protein phosphatase 1D (Homo sapiens), sequence (O15297 whole entry, looked up): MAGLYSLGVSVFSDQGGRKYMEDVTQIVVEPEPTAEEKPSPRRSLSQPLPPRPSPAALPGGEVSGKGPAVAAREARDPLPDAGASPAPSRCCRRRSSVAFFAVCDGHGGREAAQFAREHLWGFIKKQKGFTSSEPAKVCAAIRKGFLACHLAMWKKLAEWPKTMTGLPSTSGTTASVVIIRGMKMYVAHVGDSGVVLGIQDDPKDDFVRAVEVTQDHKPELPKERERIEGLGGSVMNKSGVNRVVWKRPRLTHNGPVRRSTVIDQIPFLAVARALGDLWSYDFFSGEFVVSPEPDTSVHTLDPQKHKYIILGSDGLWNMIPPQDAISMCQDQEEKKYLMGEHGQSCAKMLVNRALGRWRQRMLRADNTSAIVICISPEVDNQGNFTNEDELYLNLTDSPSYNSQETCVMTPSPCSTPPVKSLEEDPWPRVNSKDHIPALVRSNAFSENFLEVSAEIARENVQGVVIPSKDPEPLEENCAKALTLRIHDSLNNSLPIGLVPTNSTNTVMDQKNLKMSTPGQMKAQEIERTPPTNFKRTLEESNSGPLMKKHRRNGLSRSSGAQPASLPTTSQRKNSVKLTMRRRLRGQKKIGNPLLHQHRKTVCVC
Outline: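 WIP1 (10 nM final) was preincubated 1 h at room temperature with compounds in Tris-HCl pH 7.5, 30 mM MgCl2, TCEP, EGTA, BSA; 2 uM VEPPL-pS-QETFS phosphopeptide was added for 5 min, quenched with formic acid, and dephosphorylated product quantified by RapidFire MS.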

[4] = molecular target: Protein phosphatase 1D (Homo sapiens) (UniProt O15297); test: Rhodamine-PBP qHTS Assay for Modulators of WT P53-Induced Phosphatase 1 (WIP1) (AID 1347425)
Outline: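 The read-out is the change in Rhodamine-PBP fluorescence (f1 - f0, ex 525/em 598 nm) as Pi is released, read each minute for 11 min. Final reaction: 5 nM WIP1, 10 uM phosphopeptide VEPPL-pS-QETFS, 10 uM Rh-PBP, 50 mM Tris-HCl pH 7.5, 30 mM MgCl2. Compound was preincubated with enzyme for 1 hour at room temperature.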

[5] = Primary qHTS for inhibitors of La Crosse Virus (LACV) - induced cell death in SH-SY5Y cells (AID 1508616); also: potency is read from the fitted curve at half-maximal effect
Outline: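 Luminescent ATP readout (ATPLite 1step, 5 min room temperature) measured rescue from LACV-induced death after 6 days of infection at 0.01 MOI; normalized to infected DMSO wells and uninfected DMSO wells.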

[6] = molecular target: Calcium and integrin-binding protein 1 (Homo sapiens) (UniProt Q99828); test: Primary qHTS for Identification of Calcium Integrin Binding Protein 1 (CIB1) Competitor (AID 1508620);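 also: GST tagged CIB1 binding a fluorescein labelled alphaIIb integrin peptide tracer; top concentration of the series differs between compounds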
Calcium and integrin-binding protein 1 (Homo sapiens), sequence (Q99828 whole entry, looked up): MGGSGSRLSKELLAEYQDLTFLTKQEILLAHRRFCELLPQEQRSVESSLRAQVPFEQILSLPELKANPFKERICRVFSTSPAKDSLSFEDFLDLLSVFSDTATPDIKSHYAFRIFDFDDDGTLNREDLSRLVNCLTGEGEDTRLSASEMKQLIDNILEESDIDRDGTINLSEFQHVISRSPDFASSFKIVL
Outline: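 Fluorescence polarization competition: CIB1-GST (1 uM final) preincubated with compound 15 min at room temperature, then FITC-labeled alphaIIb peptide (100 nM final) added for another 15 min. Polarization read at Ex 480/Em 540.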

[7] = qHTS to identify inhibitors of the type 1 interferon - major histocompatibility complex class I in skeletal muscle: primary screen against the NCATS LOPAC collection (AID 1347405);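 also: lytic HiBiT luminescence reporting HLA-B protein level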; also: potency is read from the fitted curve at half-maximal effect
Outline: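 Immortalized human C25cl48 myoblasts with HiBiT knocked into endogenous HLA-B*08:01 were stimulated with 4.0 ng/ml IFN-beta and given compounds in a 7-point, 1:4.3 titration from 46 uM final; after 24 hrs, lytic HiBiT luminescence was read.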

[8] = qHTS for inhibitors of adenylyl cyclases using a fission yeast platform: a pilot screen against the NCATS LOPAC library (AID 1347410)
Outline: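 Fission yeast qHTS: CHP2027 cells (AC9-GNAS-PDE4D2, fbp1-GFP), 5x10^6 cells/mL working density, EMM + His/Lys/Ura; LOPAC at up to 57 µM final; 18 h dark, 30C; GFP by laser cytometry. DPI positive control, DMSO vehicle.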

[9] = Validation qHTS assay for inhibitors of Activation Induced Cytidine Deaminase (AID): UDG Counterscreen signal (AID 1347427); also: potency is read from the fitted curve at half-maximal effect
Outline: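 Counterscreen read of UDG activity (2 U/mL, 4/3x) in the FRET deamination format with AID (1 uM, 4/3x), DJC20/DJC23 substrates (250 nM, 4x), 4 h at room temperature. NaOH stop, fluorescence at 560 ex/665 em.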

[10] = molecular target: Single-stranded DNA cytosine deaminase (Homo sapiens) (UniProt Q9GZX7); test: Validation qHTS assay for inhibitors of Activation Induced Cytidine Deaminase (AID): AID signal (AID 1347429)
Single-stranded DNA cytosine deaminase (Homo sapiens), sequence (Q9GZX7 whole entry, looked up): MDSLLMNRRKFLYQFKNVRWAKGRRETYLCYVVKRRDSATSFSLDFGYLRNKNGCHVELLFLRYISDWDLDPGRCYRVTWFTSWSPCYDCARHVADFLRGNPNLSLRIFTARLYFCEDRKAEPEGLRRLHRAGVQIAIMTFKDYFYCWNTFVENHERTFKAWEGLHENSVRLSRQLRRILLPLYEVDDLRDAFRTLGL
Outline: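 AID and UDG were combined and compounds added at final up to 114 uM, then DJC20/DJC23 FRET substrate was added for 4 hr at room temperature. NaOH was then added for 30 min before fluorescence was read at 540/590 nm.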

[11] = molecular target: Calcium and integrin-binding protein 1 (Homo sapiens) (UniProt Q99828); test: Validation qHTS for Identification of Calcium Integrin Binding protein 1 (CIB1) Competitor (AID 1508618)
Outline: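 CIB1-GST (1 uM final) incubated 15 min at room temperature with compounds (up to 114 uM), then FITC-labelled alphaIIb peptide (100 nM) added. FP read (Ex 480/Em 540) after 15 min, pH 7.4 buffer containing 5 mM CaCl2.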

[12] = Vero cells viability qHTS for Zika virus inhibitors (AID 1347167)
Outline: (§1)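 Counter-screen for cytotoxicity of hits from NS2B-NS3 protease qHTS. Overnight-attached cells (2.5 x 10^5 cells/mL, DMEM/4% FBS) were dosed in titration, incubated 24 to 48 hours, then assayed by CellTiter Glo.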

[13] = HepG2 cells viability qHTS for Zika virus inhibitors (AID 1347168)
Outline: as §1

[14] = Counterscreen qHTS for small molecule stabilizers of the endoplasmic reticulum resident proteome: GLuc-NoTag assay (AID 1508627); also: potency is read from the fitted curve at half-maximal effect
Outline: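 SH-SY5Y cells stably expressing constitutively secreted GLuc (no SERCaMP tag) were pre-incubated 5 h, treated with compound for 19 h, then 100 nM thapsigargin for 4 h at 37C; medium GLuc read by coelenterazine luminescence.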

[15] = Confirmatory qHTS for small molecule stabilizers of the endoplasmic reticulum resident proteome: Secreted ER Calcium Modulated Protein (SERCaMP) assay (AID 1508628); also: potency is read from the fitted curve at half-maximal effect; nearly all actives have a fitted effect of over 40% in size
Outline: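 We seeded SH-SY5Y-GLuc-SERCaMP cells, added compounds (three concentrations in the primary run, eleven up to 76.6 uM in confirmation), incubated 16 h, depleted ER calcium with thapsigargin, and read luciferase 4 h later.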

SMILES: COCCCN1CCC(NC(=O)c2cc(Cl)c(N)c3c2OCC3)CC1
- Potency [1]: inactive
- Potency [2]: inactive
- Potency [3]: inactive
- outcome [4]: inactive
- Potency [5]: inactive
- Potency [6]: inactive

SMILES: N=C(N)c1ccc2cc(OC(=O)c3ccc(N=C(N)N)cc3)ccc2c1
- Potency [1]: inactive
- Potency [2]: inactive
- Potency [3]: inactive
- outcome [4]: inactive
- Potency [5]: inactive
- Potency [6]: inactive

SMILES: O=Nc1c(-c2c(O)[nH]c3cc(Br)ccc23)[nH]c2ccccc12
- Potency [7]: 15.8 µM (active)
- outcome [8]: inactive
- Potency [2]: 14.7 µM (active)
- Potency [9]: inactive
- outcome [10]: inactive
- outcome [11]: inactive
- Potency [6]: inactive

SMILES: O=C(c1ccccc1)c1ccc2n1CCC2C(=O)O (stereo not given)
- Potency [7]: inactive
- Potency [1]: inactive
- outcome [8]: inactive
- Potency [2]: inactive
- Potency [3]: inactive
- outcome [4]: inactive
- Potency [9]: inactive
- outcome [10]: inactive
- Potency [5]: inactive
- outcome [11]: inactive
- Potency [6]: inactive

SMILES: CC1(C)C(=O)N(CCN2CCC(C(=O)c3ccc(F)cc3)CC2)c2ccccc21
- Potency [7]: inactive
- outcome [8]: inactive
- Potency [9]: inactive
- outcome [10]: inactive
- Potency [5]: inactive
- outcome [11]: inactive
- Potency [6]: inactive

SMILES: C[C@@H](c1ncncc1F)[C@](O)(Cn1cncn1)c1ccc(F)cc1F
- Potency [7]: inactive
- outcome [8]: inactive
- Potency [2]: inactive
- outcome [11]: inactive
- Potency [6]: inactive

SMILES: CCOC(=O)C(C)Oc1cccc2c(=O)n(CC(=O)Nc3ccc4c(c3)OCCO4)ccc12 (stereo not given)
- Potency [7]: inactive
- outcome [8]: inactive
- Potency [2]: inactive
- Potency [9]: inactive
- outcome [10]: inactive
- Potency [5]: inactive
- outcome [11]: inactive
- Potency [6]: inactive

SMILES: Cc1cc(Cl)ccc1OCCCC(=O)NO
- Potency [7]: inactive
- outcome [8]: inactive
- Potency [2]: inactive
- outcome [11]: inactive
- Potency [6]: inactive

SMILES: O=C1c2c(O)cc(O)cc2OC(c2ccc(O)c(O)c2)C1O (stereo not given)
- Potency [7]: inactive
- outcome [8]: inactive
- Potency [2]: inactive
- Potency [9]: inactive
- outcome [10]: inactive
- Potency [5]: inactive
- Potency [6]: inactive

SMILES: O=C(O)c1cn(-c2ccc(F)cc2)c2cc(N3CCNCC3)c(F)cc2c1=O
- Potency [12]: inactive
- Potency [13]: inactive
- Potency [1]: inactive
- Potency [2]: inactive
- Potency [3]: inactive
- Potency [5]: inactive
- Potency [6]: inactive
- Potency [14]: inactive

SMILES: c1ccc2[nH]c(-c3cscn3)nc2c1
- Potency [1]: inactive
- Potency [2]: inactive
- Potency [3]: inactive
- outcome [4]: inactive
- Potency [5]: inactive
- Potency [6]: inactive

SMILES: C[C@H](Cc1ccc(O)c(O)c1)[C@@H](C)Cc1ccc(O)c(O)c1
- Potency [7]: inactive
- outcome [8]: inactive
- Potency [2]: inactive
- outcome [10]: inactive
- Potency [5]: 1 µM (active)
- outcome [11]: inactive
- Potency [14]: 35.5 µM (active)
- Potency [15]: 7.94 µM (active)

SMILES: O=C(CCc1ccc(O)cc1)c1c(O)cc(O)cc1O
- Potency [7]: inactive
- outcome [8]: inactive
- Potency [9]: inactive
- outcome [10]: inactive
- Potency [5]: inactive
- outcome [11]: inactive
- Potency [6]: inactive

SMILES: NNc1nncc2ccccc12
- Potency [7]: inactive
- Potency [1]: inactive
- outcome [8]: inactive
- Potency [3]: inactive
- outcome [4]: inactive
- Potency [9]: 39.8 µM (active)
- Potency [5]: inactive
- outcome [11]: inactive
- Potency [6]: inactive

SMILES: CC1(C)NC(=O)N(c2ccc([N+](=O)[O-])c(C(F)(F)F)c2)C1=O
- Potency [7]: inactive
- Potency [1]: inactive
- outcome [8]: inactive
- Potency [2]: inactive
- Potency [3]: inactive
- outcome [4]: inactive
- Potency [9]: inactive
- outcome [10]: inactive
- Potency [5]: inactive
- outcome [11]: inactive
- Potency [6]: inactive

SMILES: C[C@@H](N)C1CCC(C(=O)Nc2ccncc2)CC1 (stereo not given in full)
- Potency [7]: inactive
- outcome [8]: inactive
- Potency [2]: inactive
- Potency [9]: inactive
- outcome [10]: inactive
- Potency [5]: inactive
- outcome [11]: inactive
- Potency [6]: inactive

SMILES: CN(C)C(=O)COC(=O)Cc1ccc(OC(=O)c2ccc(N=C(N)N)cc2)cc1
- Potency [1]: inactive
- Potency [2]: inactive
- Potency [3]: inactive
- outcome [4]: inactive
- Potency [5]: inactive
- Potency [6]: inactive

SMILES: Cc1cc(O)c2c(c1)C(=O)c1cc(O)cc(O)c1C2=O
- Potency [7]: inactive
- outcome [8]: inactive
- Potency [2]: inactive
- Potency [9]: inactive
- outcome [10]: inactive
- Potency [5]: inactive
- Potency [6]: inactive
- Potency [15]: 14.1 µM (active)

SMILES: NCCCCNCCCN
- Potency [7]: inactive
- outcome [8]: inactive
- Potency [9]: inactive
- outcome [10]: inactive
- Potency [5]: inactive
- outcome [11]: inactive
- Potency [6]: inactive

SMILES: O=C(NCCO[N+](=O)[O-])c1cccnc1
- Potency [1]: inactive
- Potency [2]: inactive
- Potency [3]: inactive
- outcome [4]: inactive
- Potency [5]: inactive
- Potency [6]: inactive

SMILES: CC1=C(C)C(=O)C(C(CCCCCC(=O)O)c2ccccc2)=C(C)C1=O (stereo not given)
- Potency [1]: inactive
- Potency [2]: inactive
- Potency [3]: inactive
- outcome [4]: inactive
- Potency [5]: inactive
- Potency [6]: inactive

SMILES: CC(=O)N1CCN(c2ccc(OC[C@H]3CO[C@](Cn4ccnc4)(c4ccc(Cl)cc4Cl)O3)cc2)CC1
- Potency [7]: inactive
- outcome [8]: inactive
- Potency [2]: inactive
- Potency [9]: inactive
- outcome [10]: inactive
- Potency [5]: inactive
- outcome [11]: inactive
- Potency [6]: inactive

SMILES: Clc1ccc2c(N3CCN(CCCN4CCN(c5ccnc6cc(Cl)ccc56)CC4)CC3)ccnc2c1
- Potency [7]: inactive
- outcome [8]: inactive
- Potency [2]: inactive
- outcome [11]: inactive
- Potency [6]: inactive

SMILES: O=C(NC(Cc1cc(=O)[nH]c2ccccc12)C(=O)O)c1ccc(Cl)cc1 (stereo not given)
- Potency [1]: inactive
- Potency [2]: inactive
- Potency [3]: inactive
- outcome [4]: inactive
- Potency [5]: inactive
- Potency [6]: inactive

SMILES: O=C(O)c1cccnc1Nc1cccc(C(F)(F)F)c1
- Potency [7]: inactive
- Potency [1]: inactive
- outcome [8]: inactive
- outcome [4]: inactive
- Potency [9]: inactive
- outcome [10]: inactive
- Potency [5]: inactive
- outcome [11]: inactive
- Potency [6]: inactive
